Most compounds without a hit are left out; they make up all but 1.4% or so of the library.
FPRL1 ligand: binds the human formylpeptide receptor-like-1 FPRL1; P25090; FPRL1-expressing cells, fluorescent ligand binding inhibition, flow cytometry; inhibition, % (test concentration not listed); actives 0.3% (n = 24,000); AID 441
QS inhibitor: S. aureus quorum sensing inhibition | S. aureus RN6390 RNAIII-GFP reporter, AIP-induced, flow cytometry 3 h | inhibition, % at 2 µM | actives 0.3% (n = 24,000);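 active = share of bacteria positive for the green fluorescent reporter and its mean brightness both inhibited by 50% or more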
26S disassembly: blocks ATP-dependent breakdown of the yeast 26S proteasome; anti-FLAG beads, GFP-proteasome disassembly, flow cytometry; inhibition of disassembly, % (test concentration not listed); actives 0.2% (n = 24,000);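 active = inhibition of disassembly above about 33%, limit read from the data; inconclusive = likely self-fluorescent, control bead median signal at least 40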;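 also: higher percent means more bead fluorescence retained so stronger block of disassembly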
FPR binder: binds the human formylpeptide receptor FPR; P21462; FPR-expressing cells, fluorescent ligand binding, flow cytometry; inhibition, % (concentration not given with the values); actives 0.74% (n = 24,000); AID 440
Target sequence (P21462 whole entry, looked up): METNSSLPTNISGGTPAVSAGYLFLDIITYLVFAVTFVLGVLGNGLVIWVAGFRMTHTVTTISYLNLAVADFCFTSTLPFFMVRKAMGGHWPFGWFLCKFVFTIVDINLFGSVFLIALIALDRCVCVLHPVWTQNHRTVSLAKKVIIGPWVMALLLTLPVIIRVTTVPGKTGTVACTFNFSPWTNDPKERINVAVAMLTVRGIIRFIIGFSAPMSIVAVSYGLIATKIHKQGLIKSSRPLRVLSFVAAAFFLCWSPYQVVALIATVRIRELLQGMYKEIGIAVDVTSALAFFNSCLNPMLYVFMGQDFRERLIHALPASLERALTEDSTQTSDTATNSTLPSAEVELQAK
Each line names hits and unclear results; the compound was inactive in the other large screens. Rule as the data show it, unless noted: active = inhibition above about 30%; inconclusive = no clear call, values can overlap the other calls; inactive = below that.

COc1ccc(OC)c(C2/C(=C(/O)c3ccccc3)C(=O)C(=O)N2Cc2ccco2)c1 (stereo not drawn)	FPR binder 92 (no result: QS inhibitor, 26S disassembly)
CCC(Sc1nc2c(c(=O)[nH]1)CCC2)C(=O)Nc1cccc(OC)c1 (stereo not drawn)	FPR binder 62
COc1ccc(-c2nc(-c3ccc(Br)o3)no2)cc1OC	FPRL1 ligand 31
N#Cc1c(NC(NC(=O)c2ccco2)C(=O)c2ccccc2)sc2c1CCCC2 (stereo not drawn)	QS inhibitor 84
Cc1ccc2nc(NC(=O)C(NS(=O)(=O)c3cccc4nsnc34)C(C)C)sc2c1 (stereo not drawn)	none (no result: FPRL1 ligand, 26S disassembly, FPR binder)
COc1ccc(OC)c(NC(=O)C2C3CCC(C3=C(C)C)C2C(=O)O)c1 (stereo not drawn)	FPR binder 38 (no result: QS inhibitor, 26S disassembly)
COc1ccc(OC)c(C(=O)c2nc3c(n2O)CCCCC3)c1	FPRL1 ligand 52, FPR binder 54
O=C(CCCn1c(=S)[nH]c2cc3c(cc2c1=O)OCO3)N1CCN(c2ccccc2)CC1	none
COCCCN1C(=O)C(=O)/C(=C(/O)c2ccc(C)cc2)C1c1ccccc1 (stereo not drawn)	none (no result: QS inhibitor, 26S disassembly)
Cc1ccc(/C(O)=C2\C(=O)C(=O)N(CC(C)O)C2c2ccc(N(C)C)cc2)cc1 (stereo not drawn)	FPR binder 36 (no result: QS inhibitor, 26S disassembly)
COc1ccccc1C1/C(=C(/O)c2ccc(C)cc2)C(=O)C(=O)N1CC(C)O (stereo not drawn)	none (no result: QS inhibitor, 26S disassembly)
Nc1ccc(Nc2ccccc2N)cc1	FPRL1 ligand 47, 26S disassembly inconclusive
CCC(Oc1ccc2c(c1)C(=O)CC(C)(C)O2)C(=O)NCCN1CCCCCC1 (stereo not drawn)	none
COc1ccc(-c2nc(C#N)c(NCCCN3CCOCC3)o2)cc1	none
CC1CCc2cc(F)cc3c(O)c(C(=O)Nc4cnccn4)c(=O)n1c23 (stereo not drawn)	none
COc1cc(OC)cc(-c2nnc(SCC(=O)Nc3cc(C)on3)o2)c1	none
CCn1c(Cc2ccc(OC)cc2)nnc1SCC(=O)Nc1cccc(C(=O)OC)c1	none
COc1ccc(C2/C(=C(/O)c3ccccc3)C(=O)C(=O)N2CCO)cc1 (stereo not drawn)	none (no result: QS inhibitor, 26S disassembly)
CN(C)c1nc(N(C)C)nc(N(C)C)n1	FPR binder 52
CCN1CCN(C(c2cccs2)C(C)NC(=O)c2cccnc2)CC1 (stereo not drawn)	none
O=C(Nc1ccncc1)C1CCCN(S(=O)(=O)c2cccc3cccnc23)C1 (stereo not drawn)	none
COc1ccc(OC)c(C2C(C(=O)c3cc4ccccc4o3)=C(O)C(=O)N2c2cc(C)on2)c1 (stereo not drawn)	FPR binder 33 (no result: QS inhibitor, 26S disassembly)
CCc1ccc(N/C(SCc2cccc(F)c2)=C(/C#N)C(=O)NCc2ccco2)cc1	QS inhibitor 65
O=C(CCCCCn1c(=O)[nH]c2ccccc2c1=O)NCCCN1CCN(c2ccccc2F)CC1	none
O=C(c1ccc(Cl)cc1)N(Cc1cccs1)C1CCS(=O)(=O)C1 (stereo not drawn)	FPRL1 ligand 46
O=C1CCCC(O)=C1C(C#Cc1ccccc1)C1=C(O)CCCC1=O	FPR binder 47
COc1cc(C2C(C(=O)c3ccc(C)o3)=C(O)C(=O)N2c2cc(C)on2)cc(Br)c1O (stereo not drawn)	none
CCOc1cccc(/C(O)=C2/C(=O)C(=O)N(Cc3ccco3)C2c2ccncc2)c1 (stereo not drawn)	FPR binder 48 (no result: QS inhibitor, 26S disassembly)
COc1ccc(C2/C(=C(/O)c3ccccc3)C(=O)C(=O)N2CC(C)O)c(OC)c1 (stereo not drawn)	FPR binder 42
COc1ccc(-c2oc3ncn(CCN4CCOCC4)c(=N)c3c2-c2ccc(OC)cc2)cc1	QS inhibitor 53
COC(=O)C1(S(=O)(=O)c2cccc3nsnc23)CC1	FPRL1 ligand 84, FPR binder 33
CC(=O)Nc1sc2c(c1C#N)CCCCC2	none
CCOC(=O)N1CCC(NC(=O)c2cc(C(=O)Nc3cccc(OC)c3)ccc2CO)CC1	none
Cc1ccc(C(=O)C2=C(O)C(=O)N(Cc3ccccc3)C2c2cccnc2)o1 (stereo not drawn)	FPR binder 32 (no result: QS inhibitor, 26S disassembly)
COc1ccccc1C1/C(=C(/O)c2ccccc2)C(=O)C(=O)N1CC(C)C (stereo not drawn)	FPR binder 63
CC(C)NS(=O)(=O)c1cccc2nsnc12	none
O=C(CCCn1c(=S)[nH]c2cc3c(cc2c1=O)OCO3)N1CCc2ccccc2C1	QS inhibitor 66
CCOC(=O)C1CCN(Cc2ccc(C(=O)OC)cc2)CC1	FPRL1 ligand 55, FPR binder 48
CC(C)(C)NC(=O)C1CCCN(S(=O)(=O)c2cccc3cccnc23)C1 (stereo not drawn)	FPR binder 35
COc1ccc(OC)c(NC(=O)C2CCCCC2C(=O)O)c1 (stereo not drawn)	none (no result: QS inhibitor, 26S disassembly)
COc1ccc(-n2nc3c(c2NC(=O)c2cc4ccccc4oc2=O)CS(=O)(=O)C3)cc1	none
COc1ccc(-c2nc(-c3ccc(NC(=O)c4ccc(Br)o4)cc3)no2)cc1OC	FPRL1 ligand 50, FPR binder 43
O=C(C1=C(O)C(=O)N(c2ncccn2)C1c1cccc(Cl)c1)c1ccco1 (stereo not drawn)	none
COc1ccc(/C(O)=C2\C(=O)C(=O)N(Cc3ccco3)C2c2cc(OC)ccc2OC)cc1 (stereo not drawn)	none (no result: QS inhibitor, 26S disassembly)
O=C(Cn1cnc2c(nnn2-c2ccc(F)cc2)c1=O)N1CCCC1	none
Cc1ccc(C2/C(=C(/O)c3ccc(Br)cc3)C(=O)C(=O)N2Cc2ccco2)o1 (stereo not drawn)	FPR binder 31 (no result: QS inhibitor, 26S disassembly)
COc1ccc(NC(=O)CSc2nc3c(c(=O)[nH]2)CCC3)cc1OC	none
CCOC(=O)C1CCN(CC(O)COc2ccc(C(C)=O)cc2)CC1 (stereo not drawn)	FPR binder 35
COc1cc(C2C(C(=O)c3ccco3)=C(O)C(=O)N2c2cc(C)on2)cc(Br)c1O (stereo not drawn)	FPRL1 ligand 31, FPR binder 39 (no result: QS inhibitor, 26S disassembly)
O=C(NC(=O)c1cccc(OC(F)(F)C(F)F)c1)OC1CCS(=O)(=O)C1 (stereo not drawn)	none
COC(=O)C1=C(C)N=c2s/c(=C/c3cccs3)c(=O)n2C1c1cccs1 (stereo not drawn)	26S disassembly 110
CCc1ccc(NC(=O)c2cc(-c3ccco3)on2)cc1	none
Cc1cc(N2C(=O)C(O)=C(C(=O)c3ccco3)C2c2cccnc2)no1 (stereo not drawn)	FPRL1 ligand 30 (no result: QS inhibitor, 26S disassembly)
Cc1oc2cc(O)cc(O)c2c(=O)c1-c1ccc2c(c1)OCCCO2	FPR binder 31 (no result: QS inhibitor, 26S disassembly)
CCN(CCCc1ccccc1)CCCc1ccccc1	FPR binder 54
O=C(C1=C(O)C(=O)N(c2ncccn2)C1c1ccc(Cl)c(Cl)c1)c1ccco1 (stereo not drawn)	FPR binder 45 (no result: QS inhibitor, 26S disassembly)
CCOC(=O)C1=C(C)N=c2s/c(=C\c3cccn3C)c(=O)n2C1c1cccc(OC)c1OC (stereo not drawn)	none
O=S(=O)(c1cccc2nsnc12)N1CCc2ccccc21	none
COc1ccccc1Cc1nc(-c2ccc(Br)o2)no1	none

Screening results from PubChem.
